# An excerpt weighted towards active compounds, which were near 1.3% of everything screened.
# PREPL inhibitor: human PREPL enzyme inhibition | Q4J6C6 | recombinant PREPL, fluorescence polarization activity-based probe | inhibition, % at 5.96 µM | 0.68% of 320,000 active | AID 2751; in the data active = inhibition above about 43%;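 note: 0% = enzyme with DMSO and 100% = wells lacking enzyme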
# Target sequence (Q4J6C6 whole entry, looked up): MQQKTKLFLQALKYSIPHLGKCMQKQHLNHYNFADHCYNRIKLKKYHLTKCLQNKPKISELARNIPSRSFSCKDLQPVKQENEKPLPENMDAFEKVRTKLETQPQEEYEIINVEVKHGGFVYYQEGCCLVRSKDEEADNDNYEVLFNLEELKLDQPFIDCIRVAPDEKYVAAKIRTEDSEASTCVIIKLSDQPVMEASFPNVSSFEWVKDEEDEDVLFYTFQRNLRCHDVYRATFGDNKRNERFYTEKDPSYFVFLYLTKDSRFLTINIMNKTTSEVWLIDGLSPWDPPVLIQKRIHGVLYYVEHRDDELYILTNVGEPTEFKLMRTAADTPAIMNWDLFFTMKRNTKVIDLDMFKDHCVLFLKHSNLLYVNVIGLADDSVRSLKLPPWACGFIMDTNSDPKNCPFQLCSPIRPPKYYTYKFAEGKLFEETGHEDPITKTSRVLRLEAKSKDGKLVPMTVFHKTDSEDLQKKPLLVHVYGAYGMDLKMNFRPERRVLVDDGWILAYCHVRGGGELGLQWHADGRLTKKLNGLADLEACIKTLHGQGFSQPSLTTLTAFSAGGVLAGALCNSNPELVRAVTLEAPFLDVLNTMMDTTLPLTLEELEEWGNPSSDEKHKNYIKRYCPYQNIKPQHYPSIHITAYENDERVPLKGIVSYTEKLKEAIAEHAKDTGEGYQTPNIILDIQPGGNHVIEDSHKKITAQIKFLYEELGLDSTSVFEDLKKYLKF
# LYPLA1 inh: blocks human lysophospholipase 1, a PME1 counter-screen | recombinant LYPLA1, FP-Rh probe fluorescence polarization | inhibition, % at 5.9 µM | 0.16% of 320,000 active;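 active = inhibition above the mean of all tested compounds plus 3 SD, set per campaign, cut at about 14% in these data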;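 note: inhibitors block serine hydrolase probe labeling of LYPLA1 so polarization falls; 0% = enzyme with DMSO and 100% = wells lacking LYPLA1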
# Fam108B inh: blocks mouse Fam108B hydrolase in RBBP9 counter-screen; AID 1947; 0.33% of 300,000 active; recombinant Fam108B, FP-Rh probe fluorescence polarization; inhibition, % at 9.51 µM;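 active = inhibition above the screen mean inhibition plus 3 SD, computed separately per campaign, cut at about 18% in these data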;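 note: inhibitors lower polarization as less probe binds the enzyme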
# LYPLA2 counter: counter-screen for PME1 inhibitors: inhibitors of human LYPLA2; O95372; recombinant LYPLA2, FP-Rh probe fluorescence polarization; inhibition, % at 5.9 µM; 0.38% of 320,000 active; AID 2177;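 active = inhibition above the screen-wide mean plus 3 SD, limit set per campaign, cut at about 26% in these data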;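 note: 0% = LYPLA2 with DMSO and 100% = wells lacking LYPLA2 enzyme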
# PME-1 inh: PME-1 (human) inhibition; Q9Y570; recombinant PME-1, FP-Rh probe fluorescence polarization; 0.53% of 320,000 active; inhibition, % at 5.9 µM;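 active = inhibition above the campaign mean of all compounds plus 3 SD, cut at about 26% in these data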;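 note: competitive labeling of PME-1 active site by serine hydrolase directed probe; 0% = PME-1 with DMSO and 100% = wells lacking PME-1 enzyme; inhibitors block probe labeling so polarization falls and inhibition rises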
# Fam108b confirm: confirmation of mouse Fam108b serine hydrolase inhibitors; shares compounds with Fam108B inh; recombinant Fam108b, FP-Rh probe fluorescence polarization; inhibition, % at 9.51 µM; 44% of 930 active;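 active = inhibition above a limit from the primary screen, the mean over all compounds plus 3 SD, cut at about 19% in these data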;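 note: 0% = median of active Fam108b wells and 100% = catalytically dead S170A mutant; inhibitors free the probe so polarization falls as inhibition rises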
# Fam108b inh: inhibits mouse Fam108b in gel-based ABPP | 44% of 260 active | inhibition, % at 20 µM | recombinant Fam108b, fluorophosphonate probe | AID 588649 | shares compounds with Fam108B inh; in the data active = inhibition above about 40%
# * marks the source's active call; other numbers are inactive results; x = no result shown.
SMILES,PREPL inhibitor,LYPLA1 inh,Fam108B inh,LYPLA2 counter,PME-1 inh,others
CC(C)CSC1=NSC2=NC(=O)/C(=C\c3coc4ccccc4c3=O)C(=N)N12,10,6,37*,0,22,Fam108b confirm=40*;Fam108b inh=15
Cc1ccc(NC(=O)CN2C(=O)S/C(=C\c3ccc(C(=O)O)cc3)C2=O)cc1,2,-4,-6,-5,-4,
Cc1ccc(S(=O)(=O)NC(N)=NCCc2ccc(Cl)cc2)cc1C,-35,2,-1,4,11,
CC1CCCCN1S(=O)(=O)c1ccc(C(=O)Nc2ccccc2-c2nc3ccccc3[nH]2)cc1 (configuration not stated),-8,-6,32*,8,28*,Fam108b confirm=72*
Cc1ccc(NC(=O)CN2C(=O)S/C(=C\c3ccc(-c4cccc(C(=O)O)c4C)o3)C2=O)cc1,6,-4,-9,2,-6,
CCCC#CCN1CCN(C23CC4CC(CC(C4)C2)C3)CC1,-7,1,18*,3,4,Fam108b confirm=0
Cc1nn(-c2ccccc2)c2ncc(C(=O)c3cc(Cl)ccc3O)cc12,-19,-8,-9,-6,29*,
CCOc1ccc(-c2c(C(=O)N/N=C/c3c[nH]c4ccccc34)nnn2-c2nonc2N)cc1,17,-11,19*,4,21,Fam108b confirm=-4
O=C(Nc1ccc(S(=O)(=O)N2CCOCC2)cc1)c1ccccc1F,-1,3,-6,-1,-6,
O=C(N/C(=C\c1ccccc1)C(=O)N1CCOCC1)c1ccco1,19,-6,42*,-4,-12,Fam108b confirm=0
C/C(=N\NC(=O)c1cc(O)cc(O)c1)c1ccc(NC(=O)Cc2ccccc2)cc1,12,-8,27*,4,2,Fam108b confirm=10
O=C1NN(c2ccccc2)C(=O)/C1=C/c1ccc(Sc2cccc3ccccc23)o1,25,3,29*,9,10,Fam108b confirm=4
Cc1cc(-c2ccccc2)nc(SCC(=O)N2CCCC2)n1,9,0,4,-6,-3,
S=C(NCCOCCOCCNC(=S)Nc1ccccc1)Nc1ccccc1,2,2,0,6,8,
Cc1nn(-c2ccccc2)c(N2CCCC2)c1/C=N/NC(=O)c1cccc(S(=O)(=O)Nc2ccc(Cl)cc2)c1,14,-14,22*,-18,15,Fam108b confirm=-6
CC(=O)NC1=NN(C(C)=O)C(C)(c2ccco2)S1 (configuration not stated),4,-1,22*,-7,4,Fam108b confirm=3
O=C(Nc1ccccc1)Nc1ccc(O)c2ccccc12,19,-13,11,-8,16,
O=[N+]([O-])c1ccc(/C=N/Nc2ccnc3cc(Cl)ccc23)o1,34,-6,19*,-4,18,Fam108b confirm=10
O=C(NCCO)Nc1ccc2nsnc2c1,-1,8,0,5,5,
O=C(Nc1ccccc1)c1ccc2nc(-c3ccco3)c(-c3ccco3)nc2c1,42,-22,48*,-14,8,Fam108b confirm=8
CC(OC(=O)c1ccc(Cl)c(S(N)(=O)=O)c1)C(=O)NCc1ccc2c(c1)OCO2 (configuration not stated),5,2,-3,7,1,
O=[N+]([O-])c1cc(Cl)cc(/C=N/Nc2nc3ccccc3s2)c1O,7,5,33*,4,20,Fam108b confirm=9
OCCNC(=S)Nc1ccc2nsnc2c1,22,14,28*,12,24,Fam108b confirm=-1
O=C(Cc1coc2cc3c(cc12)CCC3)NCC1(N2CCCCC2)CCCCC1,46*,-4,0,-4,2,
O=C1c2cccc3cccc(c23)C(=O)N1CCN1CCN(CC(O)COc2ccc3ccccc3c2)CC1 (configuration not stated),3,-4,-8,19,-5,
CCOC(=O)c1c(C)[nH]c(C(=O)N/N=C\c2ccccc2O)c1C,12,-11,19*,-2,4,Fam108b confirm=-10
COc1ccc2nc(-n3c(O)c(C4=c5ccccc5=NC4=O)[nH]c3=S)sc2c1,12,-6,37*,2,54*,Fam108b confirm=36*;Fam108b inh=0
COC(=O)c1sc(-c2ccccc2)cc1NC(=O)C1CC1,-2,-3,4,-5,1,
